Source: PubChem
CYP2C19 inh = human CYP2C19 inhibition | P33261 | 21% of 96,000 active | CYP2C19 Supersomes, luciferin-H EGE luminescence, 30 min | inhibition, % at 5 µM;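 active means CYP2C19 inhibition above a set limit at 5 µM in the primary screen, cut at about 50% in these data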;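 further: plate controls were negative control wells for no effect and 2.5 mM tranylcypromine positive control for full effect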
Target sequence (P33261 whole entry, looked up): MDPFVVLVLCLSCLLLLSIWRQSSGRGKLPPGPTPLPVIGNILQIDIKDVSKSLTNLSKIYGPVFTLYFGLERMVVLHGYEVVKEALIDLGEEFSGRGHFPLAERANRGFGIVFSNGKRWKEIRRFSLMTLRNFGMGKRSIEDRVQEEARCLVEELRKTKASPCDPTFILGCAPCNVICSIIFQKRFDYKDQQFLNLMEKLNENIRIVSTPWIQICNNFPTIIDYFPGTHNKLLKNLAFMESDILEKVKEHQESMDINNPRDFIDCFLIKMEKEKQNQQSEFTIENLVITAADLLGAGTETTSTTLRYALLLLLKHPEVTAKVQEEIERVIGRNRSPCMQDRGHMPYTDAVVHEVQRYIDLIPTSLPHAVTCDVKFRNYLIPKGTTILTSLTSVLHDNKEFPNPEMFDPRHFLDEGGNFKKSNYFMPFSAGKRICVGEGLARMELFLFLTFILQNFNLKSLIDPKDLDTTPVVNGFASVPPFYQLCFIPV
CYP2C9 inh = human CYP2C9 inhibition | CYP2C9 Supersomes, luciferin-H conversion, luminescence | inhibition, % at 5 µM | 20% of 96,000 active | AID 777;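 active means blocking of liver enzyme CYP2C9 beyond about 50% at 5 µM, limit read from the data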
CYP2C9 act = increases human cytochrome P450 2C9 activity; 1.4% of 96,000 active; P11712; activation factor at 5 µM; recombinant CYP2C9, luciferin-H conversion, luminescence; active compounds read high; factor 1 = untreated enzyme, 0 = blocked;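 active means activation factor of 2 or more for CYP2C9 at a 5 µM dose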;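 further: 0 = sulfaphenazole-blocked wells and 1 = vehicle-only wells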
PostGolgi ctrl = yeast control strain growth, post-Golgi counter-screen; efflux-deficient yeast background strain, growth absorbance A615, 16 h; inhibition, % at 10 µM; 5% of 98,000 active
PostGolgi yeast = growth inhibition of a yeast mutant, post-Golgi transport screen; post-Golgi transport phenotypic cell assay; inhibition, % at 10 µM; 0.9% of 98,000 active; AID 739;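 further: yeast cells grown in 1536-well plates; yeast grown about 18 h at 30C before absorbance read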
CYP2C19 act = increases human CYP2C19 enzyme activity | P33261 | 96,000 tested, under 10 active | activation factor at 5 µM | recombinant CYP2C19, luciferin-H EGE luminescence; active compounds read high; 0 = fully inhibited enzyme, 1 = untreated enzyme;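 active means activation factor of at least 2 at 5 µM in the primary screen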;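 further: 0 = wells with 2.5 mM tranylcypromine and 1 = vehicle-only wells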
* marks the source's active call; other numbers are inactive results; nt = not tested or not shown. A selection follows. Unless noted, no stated cut-off is given here; in the data, active means inhibition above about 30%; inactive means the rest.

SMILES	CYP2C19 inh	CYP2C9 inh	CYP2C9 act	PostGolgi ctrl	PostGolgi yeast	CYP2C19 act
CC(C)N(C(=O)CSc1nnnn1C1CCCC1)C(C)C	81*	28	0.7	7	-9	0.2
CCOC(=O)c1cc2occc2n1CC(=O)N1CCOCC1	9	-11	1.1	1	-1	0.9
COc1ccc(-c2csc(N(CCc3ccc(OC)c(OC)c3)C(=O)COc3ccccc3)n2)cc1	38	68*	0.3	5	-20	0.6
Cc1cc(N2CCCCC2)n2ncc(-c3ccc(Cl)cc3)c2n1	29	57*	0.4	7	1	0.7
CN1CCN(C(=O)C2CCC(CNS(=O)(=O)c3cccc4cccnc34)CC2)CC1 (centres undefined)	-11	-27	1.3	4	-2	1.1
CCN1CCN(S(=O)(=O)c2cccs2)CC1	-8	-13	1.1	-6	-2	1.1
Cc1c(NC(=O)C(C)OC(=O)CC2Sc3ccccc3NC2=O)c(=O)n(-c2ccccc2)n1C (centres undefined)	1	48	0.5	11	-10	1
CCOC(=O)c1[nH]cc(-c2ccccc2)c1N1CCOCC1	93*	31	0.7	7	2	0.1
O=C(Nc1ccc(Cn2cccn2)cc1)c1ccc(COc2ccc(Br)cc2)cc1	-1	17	0.8	-5	7	1
CN(C)c1ccc(NC(=O)CN2CCC(N3CCCCC3)CC2)cc1	-10	-20	1.2	-9	1	1.1
COc1cccc(/C=N/n2c(-c3cccs3)n[nH]c2=S)c1	25	40	0.6	8	-18	0.7
CCSCCNC(=O)c1cncc(Br)c1	25	31	0.7	1	6	0.7
CCOc1ccc(NC(=S)Nc2ccc(C)c([N+](=O)[O-])c2)cc1	25	8	0.9	-1	6	0.8
O=C(COc1ccc(Cl)cc1)NCc1nnc(SCC(=O)Nc2ccccc2)o1	17	-96	2*	-2	3	0.8
O=C(NCCCN1CCN(c2cccc(Cl)c2)CC1)C1(S(=O)(=O)c2ccc(Cl)cc2)CC1	44	-15	1.2	28	4	0.6
Cc1noc(C)c1S(=O)(=O)N(CCc1ccccc1)Cc1ccccc1	41	76*	0.2	18	4	0.6
COc1ccccc1NC(=O)CCN1CCN(CCC(=O)Nc2ccccc2OC)CC1	22	16	0.8	nt	nt	0.8
Cc1c(NC(=O)C(C)NCC2CCCO2)c(=O)n(-c2ccccc2)n1C (centres undefined)	4	-7	1.1	5	-4	1
COc1ccc(NC(=O)CSc2nc3c(c(=O)n2-c2ccc(F)cc2)SCC3)c(OC)c1	73*	80*	0.2	26	-2	0.3
CC1CCc2c(sc3ncn4c(SCC(=O)NCc5ccco5)nnc4c23)C1 (centres undefined)	36	58*	0.4	-1	1	0.6
O=S(=O)(c1ccc(Cl)s1)N1CCN(C/C=C/c2ccccc2)CC1	78*	80*	0.2	25	8	0.2
NC(=O)c1cccnc1Oc1cccc(Cl)c1	9	6	0.9	6	-3	0.9
Cc1cc(N)ccc1N1CCCC1	14	-2	1	15	-3	0.9
O=c1[nH]c2ccc(NC(=S)Nc3ccccc3Cl)cc2[nH]1	32	22	0.8	-8	26	0.7
CN1/C(=C\C(=O)COC(=O)CN2C(=O)C3CC=CCC3C2=O)C(C)(C)c2ccccc21 (centres undefined)	19	17	0.8	21	2	0.8
SMILES	CYP2C19 inh	CYP2C9 inh	CYP2C9 act	PostGolgi ctrl	PostGolgi yeast	CYP2C19 act
O=C(C1CCCN(S(=O)(=O)c2cccc3nonc23)C1)N1CCN(c2ccccc2)CC1 (centres undefined)	60*	60*	0.4	0	6	0.4
Cn1c(C(=O)NCC2CCCO2)cc2oc3ccccc3c21 (centres undefined)	72*	81*	0.2	2	5	0.3
O=S(=O)(c1ccc(F)cc1)n1ccc(-c2cccc(OCc3c(F)cccc3Cl)c2)n1	36	88*	0.1	5	7	0.6
Cc1oc(-c2ccccc2)nc1CS(=O)CC(=O)N1CCc2ccccc2C1 (centres undefined)	61*	68*	0.3	11	6	0.4
CCOc1cccc(-c2nnc3sc(COc4ccc(C)cc4)nn23)c1	54*	64*	0.4	-3	-9	0.5
O=C(/C=C/c1ccccc1Cl)NCCc1ccccc1	48	-42	1.4	30	-6	0.5
CN(C)S(=O)(=O)c1ccc(C(=O)Nc2nnc(-c3ccc4c(c3)CCCC4)o2)cc1	1	14	0.9	2	-2	1
Cc1ccc(NC(=O)NCc2ccc3c(c2)OCO3)cc1	51*	31	0.7	14	-5	0.5
O=c1ncn(-c2cccc(F)c2)c2ncccc12	-20	-16	1.2	7	-1	1.2
Cc1ccc(SCCNC(=O)c2ccccc2)cc1	37	23	0.8	-3	7	0.6
S=c1nc(C2CCCCC2)[nH][nH]1	-5	3	1	3	-7	1.1
CCC1Oc2ccccc2N(CC(=O)NCCC2=CCCCC2)C1=O (centres undefined)	89*	41	0.6	18	9	0.1
COc1ccccc1NS(=O)(=O)c1ccc(Br)s1	92*	6	0.9	11	10	0.1
O=C(CSCCO)Nc1nccs1	6	-24	1.2	1	2	0.9
COc1ccc(NC(=O)Cn2c(=O)sc3ccccc32)cc1	46	17	0.8	8	-15	0.5
Cn1c(=O)[nH]c(=O)c2c1nc(SCC(O)CO)n2Cc1ccccc1Cl (centres undefined)	-13	0	1	2	-9	1.1
CN(C)c1ccc(/C=C/c2cc[n+]([O-])cc2)cc1	92*	54*	0.5	2	-6	0.1
C=CCn1c(COc2cccc3ccc(C)nc23)nnc1SCC(N)=O	-3	-14	1.1	4	-4	1
CCCc1nc(SCC(=O)N2c3ccccc3CC2C)c2c(C)c(C)sc2n1 (centres undefined)	64*	94*	0.1	21	1	0.4
N#CCSc1nnc(Cc2ccc3c(c2)OCO3)o1	16	-1	1	3	-1	0.8
O=C(NCCCCc1ccccc1)C12CN(Cc3ccccc3)CC1C(c1cccc([N+](=O)[O-])c1)=NO2 (centres undefined)	17	13	0.9	7	-8	0.8
COc1ccccc1OCC(=O)N(Cc1nc(-c2ccccc2)no1)C1CCCCC1	46	44	0.6	26	-9	0.5
Cc1c(C(=O)NCCN2CCOCC2)oc2ccccc12	54*	6	0.9	1	-1	0.5
